Here are results for 88 molecules from publication PMC4336329 (PLoS ONE, 2015).

In all, about 310,000 compounds went through this assay and about 2,200 (0.71%) showed an effect of 50% or more. The effect is printed as a negative number. Many of the other results were omitted from the sample, so strong results are more common in it than they were.

The target in this experiment is human ether-à-go-go-related gene (hERG) potassium channel (human, UniProt Q12809). Put plainly: primary screen, population patch clamp on CHO cells stably expressing hERG; higher = less effect of the substance.
Sequence of human ether-à-go-go-related gene (hERG) potassium channel (Q12809 whole entry, looked up): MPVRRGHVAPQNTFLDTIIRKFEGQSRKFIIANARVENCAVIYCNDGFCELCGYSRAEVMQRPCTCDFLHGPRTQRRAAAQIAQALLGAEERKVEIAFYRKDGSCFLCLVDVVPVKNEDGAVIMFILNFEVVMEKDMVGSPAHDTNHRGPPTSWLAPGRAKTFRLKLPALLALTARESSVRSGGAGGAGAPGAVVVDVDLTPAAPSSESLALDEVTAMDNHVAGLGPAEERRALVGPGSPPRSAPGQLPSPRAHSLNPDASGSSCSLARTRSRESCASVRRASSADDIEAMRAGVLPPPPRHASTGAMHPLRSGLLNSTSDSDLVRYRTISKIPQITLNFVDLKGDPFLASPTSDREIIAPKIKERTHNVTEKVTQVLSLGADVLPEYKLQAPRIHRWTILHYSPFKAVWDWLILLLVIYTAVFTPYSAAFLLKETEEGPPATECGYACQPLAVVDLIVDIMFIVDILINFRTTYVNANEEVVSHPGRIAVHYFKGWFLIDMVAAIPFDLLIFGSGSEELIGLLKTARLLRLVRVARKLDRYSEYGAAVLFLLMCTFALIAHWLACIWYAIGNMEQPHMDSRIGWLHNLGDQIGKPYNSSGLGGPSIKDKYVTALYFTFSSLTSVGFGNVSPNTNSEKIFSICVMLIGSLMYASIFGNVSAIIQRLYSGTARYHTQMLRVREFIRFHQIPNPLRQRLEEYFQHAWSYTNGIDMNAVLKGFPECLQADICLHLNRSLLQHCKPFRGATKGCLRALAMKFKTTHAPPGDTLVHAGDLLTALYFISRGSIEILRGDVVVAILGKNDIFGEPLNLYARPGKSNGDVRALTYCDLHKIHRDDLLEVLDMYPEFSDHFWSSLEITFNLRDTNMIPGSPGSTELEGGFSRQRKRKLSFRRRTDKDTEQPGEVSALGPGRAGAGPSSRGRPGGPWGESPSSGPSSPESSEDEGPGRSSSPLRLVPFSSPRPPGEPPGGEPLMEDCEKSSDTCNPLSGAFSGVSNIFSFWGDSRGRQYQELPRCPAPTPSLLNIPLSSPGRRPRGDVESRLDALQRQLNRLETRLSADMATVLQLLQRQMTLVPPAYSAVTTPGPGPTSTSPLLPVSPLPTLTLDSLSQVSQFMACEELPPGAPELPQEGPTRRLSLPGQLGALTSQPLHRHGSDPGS
As to `CCOC(=O)c1nc(Nc2ccc(C(=O)O)cc2)c2ccccc2n1.Cl`, the “hERG current change (%, negative = inhibition) at 1uM” value came to 11.2%.
The same measure for `Fc1ccc(-c2[nH]ncc2CN2CCN(c3ccc(F)cc3)CC2)cc1`: -0.0709%; for `COc1ccc(C(OCC(O)CN(C)C2CCCCC2)c2ccc(OC)cc2)cc1` (stereo not shown): -29.3%.
The same measure for `Cc1nn2c(NCCOCCO)c3c(nc2c1-c1ccccc1)CCC3`: -9.29%.
Consider `COc1ccc(/C=C/c2c([N+](=O)[O-])c(=O)n(C)c(=O)n2C)cc1OC`, for which the “hERG current change (%, negative = inhibition) at 1uM” value came out at 5.36%.
`COc1cc(Cl)c(C)cc1NC(=O)CSc1sc2c(O)cc(=O)[nH]c2c1C#N`: the “hERG current change (%, negative = inhibition) at 1uM” value is listed as 18.7%.
As to `CCOC(=O)C1(CCCc2ccccc2)CCN(S(C)(=O)=O)CC1`, the “hERG current change (%, negative = inhibition) at 1uM” value is reported as 5.98%.
The same measure for `Br.O=C(CN1C2=NCCN2c2ccccc21)c1ccc(Br)cc1`: -28.4%.
The same measure for `CCOC(=O)C1CCN(C(=O)c2cc3c(C)cc(C)cc3[nH]2)CC1`: 12%.
The same measure for `CC(OC(=O)c1cccs1)C(=O)NC1CC1` (stereo not shown): 7.03%; for `O=C(CSc1nc2ccccc2c(=O)[nH]1)N1CCN(c2ccccc2)CC1`: 12.9%.
Consider `CC(C)CNC1=CC(=O)CC(c2ccco2)C1` (stereo not shown), for which the “hERG current change (%, negative = inhibition) at 1uM” value was 14.5%.
The same measure for `NC(=O)C1(N2CCCCC2)CCN(CC(=O)Nc2ccccc2-c2ccccc2)CC1`: 15.5%; for `O=C1NC(=O)C(CCc2ccncc2)(CCc2ccncc2)C(=O)N1Cc1ccccc1`: -43.4%; for `CCOc1ccc(-n2c(SCC(N)=O)nnc2-c2cccnc2)cc1`: -3.26%.
The value for `CCOC(=O)N1CCC(N2CCCC(C(=O)c3ccccc3OC)C2)CC1` (stereo not shown) was -59.3%; that for `CC1CC(C)CN(Cc2nc(N)nc(Nc3ccc4ccccc4c3)n2)C1` (stereo not shown) was -61.1%.
The value for `CCOc1ccc2nc(SCC(=O)N(CC(C)C)c3c(N)n(Cc4ccccc4)c(=O)[nH]c3=O)[nH]c2c1` was 9.81%.
In the case of `O=C(CCCSc1nc2ccccc2[nH]1)N1CCN(c2ccccc2)CC1`, the “hERG current change (%, negative = inhibition) at 1uM” value came out at -32.8%.
The value for `O=C(CCc1ccccc1)Nc1cc2c3c(c1)CCC(=O)N3CCC2` was -1.85%.
On to `O=C(c1ccc(Cl)cc1)C1CCCN(C2CCSCC2)C1` (stereo not shown), for which the “hERG current change (%, negative = inhibition) at 1uM” value was -63.4%.
The value for `Cc1ccc(NC(=S)c2nc3ccccc3[nH]2)c(C)c1` was 14.6%; that for `COCCN(Cc1cc2cc(C)ccc2n2nnnc12)C(=S)Nc1ccccc1C` was 17%.
The same measure for `CCOC(=O)C1CCN(C(=O)c2sc3nc(C)nc(N4CCC(C)CC4)c3c2C)CC1`: -1.96%.
Take `O=C(NCCCNC(=O)c1ccc(-c2cccc(Cl)c2)o1)c1cnccn1`: the “hERG current change (%, negative = inhibition) at 1uM” value was -12.5%.
With `N#Cc1ccc(NC(=O)c2cc(S(=O)(=O)N3CCOCC3)ccc2N2CCCC2)cc1`, the “hERG current change (%, negative = inhibition) at 1uM” value is listed as -58.9%.
The same measure for `CCN(CC)CCN1C(=O)Cn2c(C)c(C)c3cccc1c32.O=C(O)C(O)C(O)C(=O)O`: -56.1%; for `Cc1ccc(OCCCC(=O)Nc2ccc(S(N)(=O)=O)cc2)cc1`: 9.66%; for `C=CCn1c(SCC(O)Cn2c3ccccc3c3ccccc32)nnc1-c1ccco1` (stereo not shown): 13.9%.
The value for `Cc1nc(Nc2ccccc2)[nH]c(=O)c1CCC(C)C` was 1.92%; that for `O=C(NCCS(=O)(=O)N1CCC2(CC1)OCCO2)c1ccc(F)cc1` was 13.2%.
For the molecule `COc1ccc(CCNC(=O)C2CCCN(Cc3nc(-c4cccc(Cl)c4)oc3C)C2)cc1OC` (stereo not shown), the “hERG current change (%, negative = inhibition) at 1uM” value is reported as -76.7%.
For `O=C(CSc1ccc(-c2ccccc2)nn1)Nc1ccc2c(c1)OCCO2`, the “hERG current change (%, negative = inhibition) at 1uM” value is on record as 8.92%.
The value for `Br.CCn1c2c(c(=N)c3ccccc31)CCC2` was 12%.
The same measure for `CCN(CC)CCCNC(=O)C1CCC(CNS(=O)(=O)c2c(C)cc(C)cc2C)CC1` (stereo not shown): 12.6%; for `N#Cc1ccc(N2CCOCC2)nc1`: 1.37%.
For the molecule `CSCC(=O)N1CCCC(N2CCN(c3ccc(F)cc3)CC2)C1` (stereo not shown), the “hERG current change (%, negative = inhibition) at 1uM” value came out at 0.918%.
The value for `COC(=O)c1cc(S(=O)(=O)NCC2CCN(Cc3ccc(C)cc3)CC2)c[nH]1` was -63%; that for `CN(C)C1(CNC(=O)Nc2ccc(Cl)c(Cl)c2)CCCCC1` was 3.77%.
Turning to `CN(CC1CCCN(CCc2ccccc2F)C1)C(=O)c1ccoc1` (stereo not shown), the “hERG current change (%, negative = inhibition) at 1uM” value is given as -25.9%.
The value for `Cn1c(N2CCN(S(=O)(=O)c3ccc(Cl)cc3)CC2)nc2ccccc21` was -23.2%; that for `CCCn1ncc(CN2CCC(n3nccc3NC(=O)c3ccccc3Cl)CC2)c1C` was -47.6%.
The same measure for `Cc1[nH]c2ccccc2c1-c1ccc(Cl)nn1`: 13.8%; for `O=C(CN1CCN(C/C=C/c2ccccc2)CC1)NC(=O)NC1CCCCC1`: -69.7%.
The same measure for `CNc1ccccc1C(=O)OCC(=O)c1ccc(F)cc1`: 7.17%.
Take `COc1ccc(CNS(=O)(=O)c2c(C(=O)N3CCCCCC3)c(C)n(C)c2C)cc1`: the “hERG current change (%, negative = inhibition) at 1uM” value was 10.5%.
Regarding `O=C(CSc1ccc2nnc(-c3ccccc3)n2n1)NCc1ccco1`, the “hERG current change (%, negative = inhibition) at 1uM” value is on record as -65.8%.
For `Cc1c(C(C)(C)C)s/c(=N/S(=O)(=O)c2ccccc2)n1C`, the “hERG current change (%, negative = inhibition) at 1uM” value was 12.6%.
The value for `CCOC(=O)C1(Cc2cccc(OC)c2)CCN(Cc2ccccc2)CC1` was -7.08%; that for `O=C(Nc1ccnn1C1CCN(CC(O)CO)CC1)C1CCCC1` (stereo not shown) was 12.5%; that for `COCCNc1c2c(nc3c(-c4ccccc4)c(C)nn13)CCCC2` was 5.77%.
With `CCn1c(=O)c(C(=O)CN2CCN(Cc3ccc4c(c3)OCO4)CC2)c(N)n(Cc2ccccc2)c1=O`, the “hERG current change (%, negative = inhibition) at 1uM” value is given as -67.4%.
The same measure for `O=C1CC2(CCN(C(=O)c3ccc(Br)cc3)CC2)Oc2ccccc21`: -30.8%.
The value for `O=C1c2ccccc2C(=O)c2c1cccc2N1CCN(Cc2ccccc2)CC1` was -6.21%; that for `COc1ccc(C2CC(=O)C(C=NCCO)=C(O)C2)cc1OC` (stereo not shown) was 13.4%; that for `N/C(Cc1ccc([N+](=O)[O-])cc1)=N\OC(=O)c1ccc([N+](=O)[O-])cc1` was -56.7%.
The value for `C/C(=N\Nc1cccc2cccnc12)c1ccc[nH]1` was 6.24%; that for `CCCCCCCCCCOC(=O)Cn1c(COc2cccc(OC)c2)[n+](C)c2ccccc21.[Cl-]` was -37.3%; that for `CC1CCC(NC(=O)Cn2cnc3sccc3c2=O)CC1` (stereo not shown) was 3.74%.
For `COc1ccc(CN2CCN(c3ccccc3OC)CC2)c(OC)c1.O=C(O)C(=O)O`, the “hERG current change (%, negative = inhibition) at 1uM” value was -47.7%.
The value for `COc1ccc(NC(=O)[C@@H](NC(=O)N2C[C@H]3C[C@@H](C2)c2cccc(=O)n2C3)C(C)C)cc1` was 8.5%; that for `O=C(Cn1ncc2c1-c1ccccc1OC2)N1CCN(Cc2ccccc2)CC1` was -58%.
The same measure for `Cl.OC(CN1C2=NCCCN2c2ccccc21)c1ccc2c(c1)OCO2` (stereo not shown): -68.6%.
The value for `C#CC(CO)N(CCN(Cc1ccccc1)C(C#C)CO)Cc1ccccc1` (stereo not shown) was 9.58%; that for `CCN1CCN(c2nc(-c3ccncc3)nc3ccccc23)CC1` was -75.6%.
For the molecule `Cl.OC(COCc1ccccc1)CN1CCCC1` (stereo not shown), the “hERG current change (%, negative = inhibition) at 1uM” value is 1.21%.
The same measure for `CCOC(=O)N(NC(=O)C(O)(CC(C)C)CC(C)C)c1ccccc1`: 6.37%.
The value for `CCOc1ccc(NC(=O)CN2CCN(CC(=O)Nc3cccc(F)c3)CC2)cc1` was -97.2%; that for `CC[C@H]1CN(C)CCc2c([nH]c3ccccc23)C(=O)C[C@@H]1/C(=C\OC)C(=O)OC` was -53.3%.
The value for `O=c1c(C=NCCCn2ccnc2)c(-c2ccccc2)[nH]n1-c1nc2ccccc2s1` was -26.9%; that for `O=C(CCc1nnc(-c2ccccc2)o1)NCc1cc(F)ccc1F` was 0.576%; that for `CC(C)CCN1CCN(CC(c2ccccc2)c2ccccc2)CC1CCO` (stereo not shown) was -81.9%.
As for `CCN(CC)CCN1c2ccccc2Sc2ccccc21.O=C(O)C(=O)O`, the “hERG current change (%, negative = inhibition) at 1uM” value is on record as -3.5%.
The same measure for `CC1CC(C)(C)NC(=S)N1CCCC(=O)N1CCN(c2ccc(F)cc2)CC1` (stereo not shown): -4.06%; for `c1nc(Nc2ccc(N3CCOCC3)cc2)c2ccsc2n1`: 8.37%; for `O=C(Nc1ccc(S(=O)(=O)NC2CCCCC2)cc1)c1ccc(Br)o1`: 1.61%.
The value for `CCOC(=O)N1CCN(C(=O)C2CCCN(c3nc4ccc(OCC)cc4s3)C2)CC1` (stereo not shown) was -3.97%; that for `O=C(CN1CCC(n2nnc3ccccc32)CC1)NCc1cccs1` was -47.3%; that for `Cc1cc(Cl)ccc1Oc1ncnc2oc(-c3ccccc3)cc12` was 6.84%.
The value for `COc1ccc(C2C(C(=O)N3CCN(c4ccccn4)CC3)CCC(=O)N2c2ccc(OC)cc2)cc1` (stereo not shown) was -0.548%.
As for `CC1(C)NC(=O)N(CC(=O)N2CCN(c3ccc([N+](=O)[O-])cc3)CC2)C1=O`, the “hERG current change (%, negative = inhibition) at 1uM” value amounted to -29.1%.
The value for `CCCCC(=O)Nc1cc(N(C)C)nc2ccccc12` was -30.7%; that for `COc1ccc(Cl)cc1CSc1n[nH]c(C)n1` was 16.6%; that for `Cc1cccc(Cn2c(N3CCN(CCO)CC3)nc3c2c(=O)[nH]c(=O)n3C)c1` was 7.07%.
The value for `O=C(CSc1nc(=O)n2ccccc2n1)N1CCC(Cc2ccccc2)CC1` was -27.4%.
The same measure for `O=C(c1ccccc1)N1CCN(c2ccccc2F)CC1`: 9.77%; for `CN(C)Cc1c(O)ccc2occ(C(=O)c3ccc(F)cc3)c12`: -57.5%.
For the molecule `O=C(c1cccc(S(=O)(=O)N2CCOCC2)c1)N(Cc1ccco1)Cc1cccs1`, the “hERG current change (%, negative = inhibition) at 1uM” value is given as -6.4%.
